According to PubChem BioAssay:
Records with an inconclusive call do not appear.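 How the source made its calls, unless noted: active means RAM network inhibition above 8.4% in each of two replicates, 3 SD over the compound average; inconclusive means above 8.4% inhibition in only one replicate; inactive means 8.4% inhibition or less in each replicate.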

Legend:
[1] = OD615 S. cerevisiae growth inhibition, permissive medium, pilot counter-assay, permissive growth control for S. cerevisiae lifespan shortening project (AID 705;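 active means growth inhibition above 25% in both replicates, a cutoff set 3 SD above the mean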); conditions: OD615, 24 h, at 10 µM, stronger effect = higher value
[2] = Restrictive medium S. cerevisiae growth inhibition, OD615, pilot screen of yeast lifespan reduction project, restrictive growth control (AID 706;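 active means growth inhibition above a set limit, 3 SD over mean compound inhibition, in both replicates, cut at about 43% in these data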;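 further: modified DeaD lifespan yeast strain shifted to restrictive glucose medium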); conditions: OD615, 48 h, at 10 µM, stronger effect = higher value
[3] = viability gain of MRP-1-high H69AR cells under doxorubicin, pilot screen, MRP-1 activator project, CellTiter-Glo, duplicate (AID 807;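 active means viability increase at or above a cutoff of the median across tested compounds plus 3 SD, cut at about 8.5% in these data, passing the limit was not always enough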;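 further: compound pretreatment 18-22 h then 72 h combined with doxorubicin; 0% = doxorubicin alone and 100% = vehicle without doxorubicin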); conditions: H69AR viability with doxorubicin, CellTiter-Glo luminescence; at 10 µM; stronger effect = higher value
[4] = growth suppression of beta-catenin knockout HCT116, pilot screen, human colon tumor cells (AID 823;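 active means cell viability at or below a set limit in both duplicate runs, the limit being the all-compound median minus 4 SD, cut at about 23% in these data, passing the limit was not always enough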;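 further: 0% = wells killed by 20 µM Hyamine and 100% = untreated DMSO cell wells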); conditions: CellTiter-Glo, 60 h, at 10 µM, stronger effect = lower value
[5] = RAM signaling pathway blockade in yeast – S. cerevisiae, Pdr1DBD-CYC8 efflux-inhibited sensitized strain, primary screen (AID 1298);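 further: 0% = DMSO untreated cells without growth and 100% = 10 µM 1-NA-PP1 full growth; higher means more yeast growth rescued from 5-FOA killing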; conditions: S. cerevisiae cbk1-as DSE1-URA3 strain, 5-FOA growth OD615, 2 d; at 50 µM; stronger effect = higher value
[6] = growth suppression of PTEN-deleted HCT116, pilot screen, cell-based, HCT116 clonal line, CellTiter-Glo (AID 824;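 active means viability at or below 27.92% in each of two runs, the all-compound median minus 4 SD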;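 further: 0% = 20 µM Hyamine control and 100% = vehicle cell control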); conditions: 60 h, at 10 µM, stronger effect = lower value

CC1(C)Cc2c(c(=S)nc(-c3ccccc3)n2CCCN2CCOCC2)CO1
inactive: growth inhibition [1] -12.8% | growth inhibition [2] 6.05% | viability increase [3] -3.1% | viability [4] 97.2% | RAM network inhibition [5] 2.19%

Cc1ccc(C)c2[nH]c(=O)c(CCNC(=O)c3cc4ccccc4o3)cc12
inactive: growth inhibition [1] -2.5% | growth inhibition [2] -11.6% | viability increase [3] 1.81% | viability [4] 95.4% | viability [6] 91.2% | RAM network inhibition [5] 4.18%

CCOc1ccc(-n2nnc3c(=O)n(CC(=O)N4CCCc5ccccc54)cnc32)cc1
inactive: growth inhibition [1] -3.47% | growth inhibition [2] -10.2% | viability increase [3] -0.3% | viability [4] 85.3% | viability [6] 84% | RAM network inhibition [5] 2.69%

O=c1c2ccccc2nc2c3ccccc3ncn12
inactive: growth inhibition [1] -15.1% | growth inhibition [2] -15.2% | viability increase [3] -0.34% | viability [4] 103% | viability [6] 101% | RAM network inhibition [5] 6.01%

COc1ccccc1S(=O)(=O)Cc1ccc(C(=O)NCc2cccnc2)o1
inactive: growth inhibition [1] 0.915% | growth inhibition [2] -0.525% | viability increase [3] -1.11% | viability [4] 97.8% | viability [6] 94.9% | RAM network inhibition [5] 2.56%

C=CCOC(=O)c1sc(NC(=O)c2ccco2)nc1C
inactive: growth inhibition [1] -13.2% | growth inhibition [2] -5.04% | viability increase [3] -1.25% | viability [4] 94% | viability [6] 84.6% | RAM network inhibition [5] 1.63%

Cc1ccc(C2CC(=O)NC(SCCC(C)C)=C2C#N)cc1 (stereo unspecified)
inactive: growth inhibition [1] -9.08% | growth inhibition [2] -2.19% | viability increase [3] -4.1% | viability [4] 96.8% | viability [6] 78.9% | RAM network inhibition [5] 9.74%

COc1ccc(C(=O)c2oc3ccc(Br)cc3c2NC(C)=O)cc1
inactive: growth inhibition [1] -2.44% | growth inhibition [2] -3.18% | viability increase [3] -3.96% | viability [4] 97.7% | viability [6] 104% | RAM network inhibition [5] 1.07%

CCOC(=O)c1c(CN2CCCCC2)n(C)c2cc(Br)c(O)c(CN(C)C)c12
inactive: growth inhibition [1] -16.8% | growth inhibition [2] 5.7% | viability increase [3] -2.65% | viability [4] 75.7% | viability [6] 79.5% | RAM network inhibition [5] 0.94%

O=C(CSc1nc2c([nH]c3ccccc32)c(=O)n1-c1ccccc1)N1CCOCC1
inactive: growth inhibition [1] -7.05% | growth inhibition [2] -18.6% | viability increase [3] -6.19% | viability [4] 93.6% | viability [6] 87% | RAM network inhibition [5] 5.28%

Cc1cc(C)cc(NC(=O)CSc2nnc(Cn3c(=O)sc4ccccc43)n2C)c1
inactive: growth inhibition [1] -6.84% | growth inhibition [2] -21.8% | viability increase [3] -2.93% | viability [4] 98.2% | viability [6] 94.9% | RAM network inhibition [5] 1.37%

CCOc1cc(-c2nc(-c3ccc(OC)cc3)no2)cc(OCC)c1OCC
inactive: growth inhibition [1] -4.43% | growth inhibition [2] -2.33% | viability increase [3] -3.25% | viability [4] 93.9% | viability [6] 89.5% | RAM network inhibition [5] 9.91%

Clc1cc(Br)ccc1OCCOCCN1CCOCC1
inactive: growth inhibition [1] -3.75% | growth inhibition [2] 2.38% | viability increase [3] 0.57% | viability [4] 93.5% | viability [6] 91.7% | RAM network inhibition [5] 0.08%

CCOC(=O)c1c(C)[nH]c(C(=O)COc2ccc3c(c2)OCO3)c1C
inactive: growth inhibition [1] 1.84% | growth inhibition [2] -1.24% | viability increase [3] -2.79% | viability [4] 91.2% | viability [6] 87.5% | RAM network inhibition [5] 5.07%

Cc1ccc(-c2nc(CSCC(=O)N3CCN(C(=O)c4ccco4)CC3)c(C)o2)cc1
inactive: growth inhibition [1] -4.69% | growth inhibition [2] 14.9% | viability increase [3] -1.03% | viability [4] 76.4% | viability [6] 76.5% | RAM network inhibition [5] 6.53%

CCOc1ccc(Cn2nnc(C(=O)Nc3cc(OC)cc(OC)c3)c2N)cc1
inactive: growth inhibition [1] -2.1% | growth inhibition [2] 0.885% | viability increase [3] -5.5% | viability [4] 86% | viability [6] 88% | RAM network inhibition [5] 2.46%

Cn1c(=O)c2nnn(/N=C(\c3ccccc3)C3CC3)c2n(C)c1=O
inactive: growth inhibition [1] -11.4% | growth inhibition [2] -15% | viability increase [3] -1.2% | viability [4] 103% | viability [6] 98.7% | RAM network inhibition [5] 2.84%

COc1ccc(C(=O)CSc2nnc(-c3ccccc3)o2)cc1
inactive: growth inhibition [1] 4.92% | growth inhibition [2] 15.3% | viability increase [3] -0.88% | viability [4] 95.6% | viability [6] 88.8% | RAM network inhibition [5] 7.56%

COc1ccc(C2C(C(C)=O)=C(O)C(=O)N2CCN(C)C)cc1OC (stereo unspecified)
inactive: growth inhibition [1] -17.7% | growth inhibition [2] -12.3% | viability increase [3] 0.21% | viability [4] 92.6% | viability [6] 96.9% | RAM network inhibition [5] 1.99%

Cc1ccc(OCC(=O)Nc2ccc(O)c(-c3nc4ccccc4o3)c2)cc1
inactive: growth inhibition [1] -10% | growth inhibition [2] -14.9% | viability increase [3] -7.57% | viability [4] 38.8% | viability [6] 54% | RAM network inhibition [5] 2.6%

O=C(OCC1COc2ccccc2O1)c1c(F)cccc1F (stereo unspecified)
inactive: growth inhibition [1] -5.97% | growth inhibition [2] -0.835% | viability increase [3] 2.01% | viability [4] 93% | viability [6] 95.8% | RAM network inhibition [5] 7.73%

Cc1ccc(Nc2ncnc3nc[nH]c23)cc1Cl
inactive: growth inhibition [1] 1.92% | growth inhibition [2] 31.3% | viability increase [3] -1.76% | viability [4] 105% | viability [6] 90.8% | RAM network inhibition [5] 4.7%
